Screens (PubChem)
Anthrax LF inh2: Bacillus anthracis LF protease inhibitors, primary screen, biochemical, multiplex microsphere, MLPCN library. Lethal factor (Bacillus anthracis), P15917. multiplex microsphere protease cleavage assay. inhibition, % at 10 µM. actives 0.12% (n = 360,000); note: plate controls were buffer without enzyme for full effect and enzyme alone for no effect
Target sequence (P15917 whole entry, looked up): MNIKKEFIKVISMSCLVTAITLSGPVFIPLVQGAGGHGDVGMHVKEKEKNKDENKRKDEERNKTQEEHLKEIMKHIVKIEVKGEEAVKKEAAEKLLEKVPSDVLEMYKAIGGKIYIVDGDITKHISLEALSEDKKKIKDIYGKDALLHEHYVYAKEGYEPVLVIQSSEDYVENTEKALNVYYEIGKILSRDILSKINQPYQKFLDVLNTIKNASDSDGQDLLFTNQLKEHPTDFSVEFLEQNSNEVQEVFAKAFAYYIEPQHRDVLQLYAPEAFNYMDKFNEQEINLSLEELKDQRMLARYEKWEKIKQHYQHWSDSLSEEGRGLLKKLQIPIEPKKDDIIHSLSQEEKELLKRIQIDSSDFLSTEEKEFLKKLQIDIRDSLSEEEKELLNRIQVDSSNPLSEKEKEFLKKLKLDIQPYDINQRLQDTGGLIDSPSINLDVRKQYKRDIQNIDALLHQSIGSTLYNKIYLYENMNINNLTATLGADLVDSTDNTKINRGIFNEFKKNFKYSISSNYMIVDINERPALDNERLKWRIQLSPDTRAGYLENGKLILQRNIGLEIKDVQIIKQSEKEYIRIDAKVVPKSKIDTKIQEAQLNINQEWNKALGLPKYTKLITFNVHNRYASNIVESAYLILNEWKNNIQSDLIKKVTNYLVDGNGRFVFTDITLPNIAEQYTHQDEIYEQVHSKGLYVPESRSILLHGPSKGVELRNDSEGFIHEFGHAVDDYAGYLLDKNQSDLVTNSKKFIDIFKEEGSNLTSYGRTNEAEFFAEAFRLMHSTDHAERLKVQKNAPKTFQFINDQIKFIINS
Bead autofluor: compound fluorescence in toxin protease inhibitor counterscreen | compound autofluorescence counterscreen, microsphere flow cytometry; stronger effect = higher value | fluorescence intensity (no concentration beside the values) | actives 3.1% (n = 360,000) | AID 624483; in the data active = fluorescence intensity above about 16000; inconclusive = no clear call, values can overlap the other calls
BoNT-A LC inh2: BoNT/A light chain protease inhibitors, primary screen, biochemical, flow cytometry, MLPCN library; Botulinum neurotoxin type A light chain protease (Clostridium botulinum A str. ATCC 3502); multiplex microsphere protease substrate cleavage; inhibition, % at 10 µM; actives 0.17% (n = 360,000); AID 588499, 2011; note: plate controls were buffer without enzyme for full effect and enzyme alone for no effect
BoNT F protease: BoNT/F light chain protease inhibitors, primary screen, biochemical, flow cytometry, MLPCN library. Multiplex microsphere protease cleavage assay. Botulinum neurotoxin type F light chain protease (Clostridium botulinum). inhibition, % at 10 µM. AID 588497, 2011. actives 0.22% (n = 360,000); in the data active = inhibition above about 35%, passing the limit was not always enough; inconclusive = no clear call, values can overlap the other calls; note: plate controls were buffer without enzyme for full effect and enzyme alone for no effect
BoNTA LC inh 1: BoNT/A light chain protease inhibitors, confirmation, biochemical, flow cytometry, cherry pick 1. actives 3% (n = 720). shares compounds with BoNT F protease. multiplex microsphere protease assay. inhibition, % at 10 µM. AID 602139, 2011; in the data active = inhibition above about 32%
BoNT-F LC CP1: BoNT/F light chain protease inhibitors, confirmation, biochemical, flow cytometry, cherry pick 1; shares compounds with BoNT F protease; 720 tested, under 10 active; inhibition, % at 10 µM; multiplex microsphere protease cleavage assay; AID 602140, 2011; call rule not given here
Anthrax LF CP1: Bacillus anthracis LF protease inhibitors, confirmation, biochemical, multiplex microsphere, cherry pick 1; shares compounds with BoNT F protease; multiplex microsphere protease cleavage assay; inhibition, % at 10 µM; 720 tested, under 10 active; AID 602142, 2011; call rule not given here
Numbers without * were called inactive; u = inconclusive; x = no result shown. Shown are actives, neighbours in structure and some others; about 3.5% of the full set was active somewhere. Cut-off read from the data, not from the text of the source, unless noted: active = inhibition above about 30%; inconclusive = no clear call, values can overlap the other calls; inactive = below that.

SMILES	Anthrax LF inh2	Bead autofluor	BoNT-A LC inh2	BoNT F protease	BoNTA LC inh 1	BoNT-F LC CP1	Anthrax LF CP1
Cc1ccc(S(=O)(=O)N2CCCN(c3nc4cc(C)ccc4cc3C#N)CC2)cc1	16	13376	40*	32	12	-3	2
C=CCc1ccc(OCCOc2cccc3ccc(C)nc23)c(OC)c1	-8	9218	46*	53*	-2	-3	-3
CC(=O)Oc1ccc2c(=O)c(N3C(=O)c4ccccc4C3=O)c(C)oc2c1	3	2475	0	-3	x	x	x
CCN1CCc2[nH]c3ccccc3c2C1	15	3806	5	54*	-2	-9	-3
Cc1cccc2c1NC(C)CC2C (stereo not drawn)	40*	2139	34*	6	1	-2	-4
CC(=O)N[C@@H](C)c1nc2ccccc2n1CCCN1CCN(c2nc(-c3ccc(C)cc3)cs2)CC1	-3	4133	0	-6	x	x	x
CCCCNC(=O)c1nc(C2CCN(S(=O)(=O)c3ccccc3C(F)(F)F)CC2)oc1-c1ccccc1	-9	5453	0	-2	x	x	x
CN(C(=O)COC(=O)c1ccc2ccccc2n1)C1CCCCC1	-3	3544	0	1	x	x	x
Cc1csc(C(=O)NN)c1N(C)C	2	5761	0	1	x	x	x
OC1CN=C2CCCc3c2n(c2ccc(Cl)cc32)C1 (stereo not drawn)	42*	4022	54*	24	4	0	8
Cn1c2ccccc2c(=O)c2c(=O)n(-c3ccccc3)c(-c3ccc(C(C)(C)C)cc3)nc21	36*	4082	4	u	-2	0	2
CCc1noc(C)c1C(=O)Nc1nnc(C(CC)CC)s1	-11	3171	-1	-13	x	x	x
CCCn1c(=O)c2c(nc3n2CCCN3Cc2ccccc2)n(C)c1=O	-10	2935	0	41*	-1	-4	-8
NS(=O)(=O)c1cc([N+](=O)[O-])ccc1NCc1cccnc1	2	4090	4	39*	0	0	0
Cc1c(C(=O)Nc2nccs2)oc2ccccc12	-3	3747	1	-3	x	x	x
COc1cc(OC)cc(C(=O)Nn2cnnc2)c1	37*	3694	3	u	0	-6	-2
CC1(C)Cc2c(cnn2-c2ccc(F)cc2)C(NC(=O)C2=CC(=O)CC(C)(C)O2)C1 (stereo not drawn)	1	4058	0	-5	x	x	x
CCC(C)N1CC(=O)N2C(c3ccc(OC)cc3OC)c3[nH]c4ccccc4c3C[C@H]2C1=O (stereo partly drawn)	11	3779	-2	-9	x	x	x
CSc1cnc2c(N)nc(N(C)C)nc2n1	4	2866	6	49*	-1	-1	-2
CSc1nnc(SCC(=O)NC(=O)c2ccccc2)s1	-2	6714	-3	-15	x	x	x
O=C(CCn1cnnn1)N1CCCC(Nc2ccc(F)cc2)C1 (stereo not drawn)	1	5802	-1	-5	x	x	x
Cc1ccccc1OCc1nnc(SCC(=O)Nc2ccc3c(c2)OCO3)n1C	3	8622	2	7	x	x	x
O=C1CNC(=S)N1c1nc2ccccc2s1	32*	3929	2	u	0	2	0
O=C(CSc1nnc(Cc2cccs2)n1C1CC1)NC1CCS(=O)(=O)C1 (stereo not drawn)	-1	5486	-1	-3	x	x	x
Fc1cccc(CCN2CCNC[C@@H]2CC2CCCCC2)c1	1	4017	0	-17	x	x	x
CC1=CCC(C(=O)O)(C(=O)N/N=C/c2cccnc2)C(c2ccccc2)C1 (stereo not drawn)	-5	3835	-2	-10	x	x	x
COc1ccncc1-c1csc(C(O)c2ccccc2)n1 (stereo not drawn)	4	3780	0	0	x	x	x
CCCCNCCOCCOc1ccc(C)cc1[N+](=O)[O-]	u	u	22	46*	2	1	1
COCCCNC(=O)c1ccc(N2CCOCC2)c(NS(=O)(=O)c2ccc(OC)cc2)c1	-5	6162	0	-2	x	x	x
C=CCc1cccc(CNn2cnnc2)c1O	3	4273	-1	43*	-1	0	-4
